# According to PubChem BioAssay (NCATS):
# Records with an inconclusive call do not appear. Entries that show only a call come without a potency. The source made the active and inactive calls. Calls come from the whole dose curve; as a rule, active = well fitted curve in the direction sought with a large enough effect in the signal ratio, with a control signal flat (not every such curve was filed as active); inconclusive = small, poorly fitted or top-dose-only effect, or effect the other way, or a change in a side signal; inactive = no such curve, though single readings can be large or run the other way; the % refers to the signal ratio.
# Biological target: Tyrosine-protein phosphatase non-receptor type substrate 1 (Homo sapiens) + Leukocyte surface antigen CD47 (Homo sapiens) (UniProt P78324+Q08722)
# Assay: CD47-SIRPalpha protein protein interaction - LANCE assay qHTS validation (AID 1347057)
# Details: Recombinant CD47-His / biotin-SIRPalpha, TR-FRET ratio; series mostly up to 38.3 µM
# How it was run: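 First, His-tagged CD47 and Eu-labelled anti-His antibody met the compound for 30 min; next, site-specifically biotinylated SIRPalpha was added for 30 min; finally streptavidin-APC was added before reading the TR-FRET ratio.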
# Potency is the fitted concentration of half-maximal effect.
# Tyrosine-protein phosphatase non-receptor type substrate 1 (Homo sapiens) + Leukocyte surface antigen CD47 (Homo sapiens), sequence (P78324 whole entry, looked up): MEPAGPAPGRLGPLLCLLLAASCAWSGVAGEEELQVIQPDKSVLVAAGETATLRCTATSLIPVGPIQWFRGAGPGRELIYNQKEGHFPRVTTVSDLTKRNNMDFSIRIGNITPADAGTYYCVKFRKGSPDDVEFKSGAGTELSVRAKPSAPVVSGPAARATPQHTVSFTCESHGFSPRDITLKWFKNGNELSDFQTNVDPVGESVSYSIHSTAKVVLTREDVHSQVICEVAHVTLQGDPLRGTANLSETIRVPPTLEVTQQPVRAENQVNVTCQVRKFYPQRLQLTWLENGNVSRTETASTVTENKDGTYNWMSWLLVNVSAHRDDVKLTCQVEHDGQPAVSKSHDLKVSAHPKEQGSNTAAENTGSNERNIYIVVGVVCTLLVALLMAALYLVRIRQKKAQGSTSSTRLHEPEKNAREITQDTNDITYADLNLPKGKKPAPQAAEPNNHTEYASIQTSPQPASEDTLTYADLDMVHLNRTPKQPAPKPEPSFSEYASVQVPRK
# Tyrosine-protein phosphatase non-receptor type substrate 1 (Homo sapiens) + Leukocyte surface antigen CD47 (Homo sapiens), sequence (Q08722 whole entry, looked up): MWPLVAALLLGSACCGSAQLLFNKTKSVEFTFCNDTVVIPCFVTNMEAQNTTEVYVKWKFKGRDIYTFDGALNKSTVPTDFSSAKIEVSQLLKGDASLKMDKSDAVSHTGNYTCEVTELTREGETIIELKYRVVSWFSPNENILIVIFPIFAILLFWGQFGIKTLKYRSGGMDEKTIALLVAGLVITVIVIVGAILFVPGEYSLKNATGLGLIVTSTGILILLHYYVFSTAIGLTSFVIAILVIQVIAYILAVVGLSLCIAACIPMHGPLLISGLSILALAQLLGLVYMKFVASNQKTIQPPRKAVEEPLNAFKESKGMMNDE
row,SMILES,Potency
1,CC[C@@H](C)[C@H]1O[C@]2(CC[C@H]1C)C[C@@H]1C[C@@H](CC=C(C)[C@@H](O[C@H]3C[C@H](OC)[C@@H](O[C@H]4C[C@H](OC)[C@@H](O)[C@H](C)O4)[C@H](C)O3)[C@@H](C)C=CC=C3CO[C@@H]4[C@H](O)C(C)=C[C@@H](C(=O)O1)[C@]34O)O2,inactive
2,Fc1cccc(/C=N/N=C/c2cccc(F)c2)c1,inactive
3,O=Nc1ccc2oc(=O)ccc2c1,inactive
4,O=C(NOCC1CC1)c1cc(Br)c(F)c(F)c1Nc1ccc(I)cc1Cl,inactive
5,CCCCCCCCCCCCCCCCCC(=O)OC(CC(=O)O)C[N+](C)(C)C (stereo unspecified),inactive
6,O=S(=O)(c1cccc2c(I)cccc12)N1CCCNCC1,inactive
7,CN[C@H](CC(C)C)C(=O)N[C@H]1C(=O)N[C@@H](CC(N)=O)C(=O)N[C@H]2C(=O)N[C@H]3C(=O)N[C@H](C(=O)N[C@H](C(=O)O)c4cc(O)cc(O)c4-c4cc3ccc4O)[C@H](O)c3ccc(c(Cl)c3)Oc3cc2cc(c3O[C@@H]2O[C@H](CO)[C@@H](O)[C@H](O)[C@H]2O[C@H]2C[C@](C)(N)[C@H](O)[C@H](C)O2)Oc2ccc(cc2Cl)[C@H]1O,inactive
8,O=c1[nH]c2cc(C(F)(F)F)ccc2n1-c1cc(C(F)(F)F)ccc1O,inactive
9,COc1ccccc1CNCCCCCCNCCCCCCCCNCCCCCCNCc1ccccc1OC,inactive
10,O=C(Nc1ccncc1)c1cc([N+](=O)[O-])ccc1Cl,inactive
11,OCC1O[C@H]([S-])[C@H](O)[C@@H](O)[C@@H]1O.[Au+] (stereo partly specified),5.85 µM (active)
